AmpC inh no detg: AmpC beta-lactamase inhibition without detergent. P00811. AmpC nitrocefin hydrolysis, absorbance 480 nm, 0.0001% Triton. Potency, µM (series often up to 57.1 µM), without a hit: at the top dose activity change, negative = inhibition, most hits filed as inhibitors. 0.52% of 330,000 active. AID 485341;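 note: potency is the fitted concentration of half-maximal effect; plate controls were no compound for no effect and no enzyme for full effect; nearly all actives have a fitted effect of over 20% in size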
Target sequence (P00811 whole entry, looked up): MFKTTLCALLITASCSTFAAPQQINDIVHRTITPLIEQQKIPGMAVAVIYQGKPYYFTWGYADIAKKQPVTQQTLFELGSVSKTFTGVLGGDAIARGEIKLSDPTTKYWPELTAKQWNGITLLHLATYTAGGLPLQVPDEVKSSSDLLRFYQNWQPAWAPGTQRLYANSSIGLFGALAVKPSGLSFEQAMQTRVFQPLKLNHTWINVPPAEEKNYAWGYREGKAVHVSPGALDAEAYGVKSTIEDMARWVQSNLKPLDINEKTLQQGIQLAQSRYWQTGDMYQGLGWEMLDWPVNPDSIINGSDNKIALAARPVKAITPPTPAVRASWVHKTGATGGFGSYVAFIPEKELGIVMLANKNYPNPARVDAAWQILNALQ
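AmpC (5.3 nM in the dispensed reagent) in 20 mM phosphate pH 7.0 with 0.01% (detergent screen) or 0.0001% Triton X-100 was preincubated with compounds for 15 min at room temperature. Nitrocefin was then added from an 800 uM solution, and hydrolysis was followed at 480 nm.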
CHX counter: affects cycloheximide protein synthesis inhibition readout, counter-screen; cell reporter, cycloheximide protein synthesis inhibition counterscreen; max response, %; 12% of 300,000 active; in the data active = max response mostly above about 13%, no sharp cut-off; inactive = mostly below about 14%; note: read at 38.3 µM for the half of the compounds with a filed dose; 0% is about no effect
Shiga inhibitor: Shiga toxin inhibition. inhibition, % at 38.7 µM. 9.2% of 290,000 active. Vero cells, Shiga toxin protein synthesis inhibition reporter; in the data active = inhibition mostly above about 28%, no sharp cut-off; inactive = mostly below about 43%; note: 0% is about no effect
SARS PLpro yeast: SARS-CoV PLP inhibition in yeast; S. cerevisiae expressing SARS-CoV PLpro, growth rescue; Potency, µM (doses to about 32.9 µM), without a hit: at the highest dose activity, positive = growth rescue, most hits filed as activators; 0.19% of 330,000 active; AID 485353; calls by dose curve; note: potency is the fitted concentration of half-maximal effect; 0% is about no effect; nearly all actives have a fitted effect of over 55% in size
AmpC inh detg: blocks E. coli AmpC beta-lactamase in detergent assay. P00811. Potency, µM (doses to about 114 µM), without a hit: at the top dose activity change, negative = inhibition, most hits filed as inhibitors. AmpC hydrolysis of nitrocefin, absorbance 480 nm, 0.01% Triton. AID 485294. 0.041% of 370,000 active;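 note: potency is the fitted concentration of half-maximal effect; 0% = no-compound wells and -100% = no-enzyme wells; nearly all actives have a fitted effect of over 25% in size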
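20 mM phosphate pH 7.0 + 0.01% (detergent screen) or 0.0001% Triton X-100; 5.3 nM AmpC reagent; cpd preinc 15 min RT; nitrocefin (800 uM stock) to start; A480 q20 s × 4 min; Activity was normalised to no-enzyme and no-compound control wells.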
AMA1 RON2 block: AMA1-RON2 (P. falciparum) interaction inhibition; AlphaScreen AMA1-biotinylated RON2 peptide binding; Potency, µM (doses to about 58.2 µM), inactives show at the top dose activity change, negative = inhibition, hits mostly inhibitors; 0.2% of 360,000 active; AID 720542;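 note: potency is the fitted concentration of half-maximal effect; 0% = vehicle wells and -100% = peptide control; nearly all actives have a fitted effect of over 45% in size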
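AMA1 (3D7) with his tag at 25 nM final met compounds first, then biotinylated RON2 peptide at 25 nM; detection used donor plus acceptor beads, 10 µg/mL apiece, read by AlphaScreen after 30 min at room temperature.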
Starred values were filed as active, the others as inactive; ? = inconclusive; nt = not tested or not shown; [ ] = remark or other dose. This excerpt belongs to a sample that is enriched for hits. Unless noted, calls come from the whole dose curve; as a rule, active = well fitted curve in the direction sought with a large enough effect; inconclusive = small, poorly fitted or top-dose-only effect, or another doubt; inactive = no such curve, though single readings can be large; an effect the other way counts as inactive or inconclusive.

SMILES	AmpC inh no detg	CHX counter	Shiga inhibitor	SARS PLpro yeast	AmpC inh detg	AMA1 RON2 block
CCCSc1nnc(Nc2ccccc2C)s1	-20%	62*	63*	-4%	-15%	-12%
N#CCSc1nnc(Nc2ccccc2)s1	-14%	12	35	-6%	1%	6%
CSc1ccc(CNC(=O)c2sc3ncnc(N(C)C4CCCCC4)c3c2C)cc1	nt	nt	nt	nt	0%	nt
CCCc1ccc(C(=O)NC(=O)c2ccccc2O)cc1	-52%	23*	19	-7%	-16%	-15%
COc1ccc(NC(=O)c2noc3c2CCC3)cc1	-20%	35*	65*	-10%	-11%	-9%
O=C(c1cc2c(s1)CCCC2)N1CCN(c2ccccc2)CC1	-33%	24*	151*	-4%	7%	?
COc1ccc(NC(=O)CN(C)S(=O)(=O)c2cccs2)cc1	-3%	29*	40*	-13%	-13%	9%
O=C1CCCC/C1=C/Nc1cccc(C(F)(F)F)c1	19%	48*	50*	-2%	1%	-12%
CC(OC(=O)CCN=C1NS(=O)(=O)c2ccccc21)C(=O)NCc1ccccc1 (centres undefined)	-16%	nt	nt	0%	?	6%
N/C(=N\OC(=O)Cc1cccc2ccccc12)c1ccccn1	6%	49*	161*	3%	5%	62%
COc1ccc(C/C(N)=N/OC(=O)c2cccs2)cc1	9%	19	38	-17%	10%	-2%
CC(NC(=O)c1cccc(S(=O)(=O)N2CCN(C)CC2)c1)C1CC2CCC1C2 (centres undefined)	99%	3	-9	-3%	?	-12%
O=C(c1cnn(-c2ccccc2)c1)c1cc(Br)ccc1O	-22%	nt	nt	-1%	-2%	-15%
Cc1ccc(OCC(=O)Nc2cc(NC(=O)COc3ccc(C)c(C)c3)cc(C(=O)O)c2)cc1C	-31%	1	9	-6%	-14%	7%
CCCCCc1ccc(-c2nnc(N)s2)cc1	-20%	43*	74*	-4%	5%	4%
CCN1CCN(CCCOc2ccc(-c3ccccc3)cc2)CC1	113%	37*	70*	-5%	?	-13%
COc1cc(OC)c2c(=O)cc(-c3cccnc3)oc2c1	-8%	11	23	0%	0%	-7%
CC1(c2ccccc2)CC(c2ccccc2)=Nc2nonc2N1 (centres undefined)	?	-1	-13	-2%	-12%	-1%
Cn1cc(C(=O)N/N=C/C(Br)=C/c2ccccc2)ccc1=O	-18%	2	15	-48%	-6%	13%
NNC(=O)c1ccccc1OCc1ccccc1	-44%	17*	38*	0%	-9%	48%
CC1(C)CC(=O)C2=C(C1)C(c1cn(-c3ccccc3)nc1-c1ccccc1)C(C#N)=C(N)O2 (centres undefined)	?	23*	2	0%	-16%	-4%[11.6 µM]
COc1ccc(CCN(C)C(=O)c2ccc(S(=O)(=O)Nc3ccccc3F)cc2)cc1OC	nt	nt	nt	nt	nt	-9%
Cc1nnc(SCC(=O)Nc2cccnc2Cl)s1	?	nt	nt	-1%	-14%	-3%
Cc1ccccc1C(=O)NNC(=O)c1ccc(Br)cc1	-12%	42*	84*	-2%	?	33%
COC(=O)c1ccccc1NC(=O)CNc1cc(OC)c(OC)cc1C	-3%	-7	-14	8%	-1%	-20%
SMILES	AmpC inh no detg	CHX counter	Shiga inhibitor	SARS PLpro yeast	AmpC inh detg	AMA1 RON2 block
COc1ccccc1CNc1nc(NCc2cnc(C)cn2)c2sccc2n1	nt	nt	nt	nt	nt	11%
Nc1nnc(SCCCC(=O)c2ccccc2)s1	-2%	23*	-21	25%	-10%	0%
CC(=O)CCS(=O)(=O)c1ccc(Oc2ccc(S(=O)(=O)CCC(C)=O)cc2)cc1	1%	17*	23*	5%	0%	4%
C(=N\N=C\c1ccncc1)/c1ccncc1	-27%	nt	nt	-4%	-7%	-1%
C/C(Cn1cnc([N+](=O)[O-])n1)=N\NC(=O)c1ccc(O)cc1O	-32%	42*	87*	1%	1%	17%
COc1cccc(OCc2nc3ncc(Br)cc3[nH]2)c1	-18%	17*	31	-1%	?	-23%
CCOC(=O)C1(Cc2cccc(OC)c2)CCCN(C(=O)c2cc(CC(C)C)[nH]n2)C1 (centres undefined)	92%	53*	87*	-1%	-5%	-14%
CCOC(=O)C1(CCc2ccccc2)CCN(C(=O)[C@@H]2C[C@@H](C)NC(=S)N2)CC1	57%	13*	15	-3%	6%	-4%
COc1cnc(-c2ccccn2)nc1Oc1ccccc1Cl	?	30*	34	8%	-1%	11%
Cc1ccc(-c2cc(Cc3ccncc3)c(=O)[nH]n2)cc1	-10%	11*	7	1%	1%	3%
CC(=O)c1ccc(NS(=O)(=O)c2ccc3[nH]c4c(c3c2)CCCCCC4)cc1	nt	nt	nt	nt	10%	nt
O=C1Nc2ccccc2S/C1=C/NCc1ccccc1Cl	?	13	39	-4%	4%	51%
CCCn1cnc2c(c1=O)c1nc3ccccc3nc1n2CCc1ccccc1	-21%	-4	1	1%	-22%	0%
COc1ccc(C(=O)OC2C[C@H]3CC[C@H](C2)N3C)cc1OC (some centres undefined)	-18%	nt	nt	nt	-25%	-4%
Cc1cccc(C(=O)Nc2nc(C)c(C(=O)Nc3ccc4c(c3)CCC4)s2)c1	-21%	17*	14	-6%	?	-5%
CCC(C)NC(=O)c1sc2nc(C)c(C(=O)Nc3ccc(C)cc3C)c(-c3ccccc3Cl)c2c1N (centres undefined)	nt	nt	nt	nt	0%	nt
CCC(C)N1C(=O)S/C(=C/c2ccc3c(c2)n(C)c(=O)n3C)C1=O (centres undefined)	-4%	30*	69	-2%	-3%	-23%
CC(CCn1cccn1)NC(=O)c1cc(COc2ccc(F)cc2F)on1 (centres undefined)	-3%	-4	9	-1%	-7%	-10%
NC(=O)NNC(=S)Nc1cccc2ccccc12	-18%	-1	-20	1%	-6%	37%
COc1ccccc1NC(=O)C(=O)Nc1ccccn1	14%	76*	94*	0%	-8%	8%
CCCCN1CN(S(=O)(=O)c2cccs2)c2nc3ccccc3nc21	-29%	8	12	4%	?	nt
CC(NC(=O)c1cccs1)c1ccc(Cl)cc1 (centres undefined)	nt	nt	nt	nt	nt	0%
